Data from the supplement of paper PMC5662767.
Where a name gives a salt, the structure may show the parent alone.

Tested on: Drosophila S2 cl14 SmoIP sensor cells
Experiment: normalized SmoIP GFP fluorescence (untreated unstimulated = 0%, untreated Hh-stimulated = 100%); higher = more Smo activation sensor fluorescence
Conditions: compound concentration: 2 uM, 24 h
[1] = stimulation: Hh conditioned medium (+Hh)
[2] = stimulation: mock conditioned medium (-Hh)
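Also: flow cytometry read-out as median GFP intensity of gated cells, compounds added 30 min before Hh-conditioned or mock medium, mock-treated cells serving as unstimulated baseline.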

Row | SMILES | normalized SmoIP GFP fluorescence [1] | normalized SmoIP GFP fluorescence [2]
1 | CCN(CC)C(=O)c1ccc(C2=CC3(CCNCC3)Oc3cccc(O)c32)cc1 | 99.7% | 2.11%
2 | Fc1cc(F)c2c(c1)[C@H]1C=CC[C@H]1C(c1cccnc1)N2 (stereo not given in full) [golgicide-a] | 101% | -5.15%
3 | Cn1cc(C2=C(c3cn(C4CCN(Cc5ccccn5)CC4)c4ccccc34)C(=O)NC2=O)c2ccccc21 [Enzastaurin] | 135% | 38.2%
4 | N#CC(C#N)=Cc1ccc(O)c(O)c1 [ag-18-tyrphostin-23] | 147% | -12%
5 | COc1ccc(C(=O)N2CCCC2=O)cc1 [Aniracetam] | 104% | -0.588%
6 | N[C@@H]1C[C@H]1c1ccccc1 [tranylcypromine-2-pcpa-hcl] | 109% | -1.34%
7 | Cc1cccc([C@H](C)c2c[nH]cn2)c1C [dexmedetomidine] | 108% | -2.59%
8 | CCCN1CCOC2c3cc(O)ccc3OCC21 (stereo not given) | 113% | -13.6%
9 | CCCN1C[C@H](CSC)C[C@@H]2c3cccc4[nH]cc(c34)C[C@H]21 [Pergolide-mesylate] | 119% | -0.889%
10 | C[C@H]1CNCCc2ccc(Cl)cc21 [lorcaserin-hcl] | 99.3% | -2.48%
11 | CN1[C@@H]2CC(O)C[C@H]1[C@@H]1O[C@@H]12 (stereo not given in full) [scopine] | 142% | -12%
12 | O=c1[nH]c2ccc(Cl)cc2c(N[C@@H]2CN3CCC2CC3)c1-c1nc2ccccc2[nH]1 [chir-124] | 253% | 23.9%
13 | CCN(C)C(=O)Oc1cccc([C@H](C)N(C)C)c1 [rivastigmine-tartrate-exelon] | 95.8% | -3.05%
14 | C[C@]12N[C@H](Cc3ccccc31)c1ccccc12 [mk-801-maleate] | 103% | -3.16%
15 | C[C@H]1CCC/C=C/[C@@H]2C[C@H](O)C[C@H]2[C@H](O)/C=C/C(=O)O1 [brefeldin-a] | 101% | -4.58%
16 | O=C(O)CNC(=O)c1c(O)c2ccccc2n(Cc2ccccc2)c1=O | 109% | -2.82%
17 | CN1c2ccccc2C(NCCCCCCC(=O)O)c2ccc(Cl)cc2S1(=O)=O (stereo not given) [Tianeptine-sodium-salt] | 110% | 0.274%
18 | CCC(COC(=O)c1cc(OC)c(OC)c(OC)c1)(c1ccccc1)N(C)C (stereo not given) [trimebutine] | 111% | -15.8%
19 | C=CC[C@]1(O)CC[C@H]2[C@@H]3CCC4=CC(=O)CCC4=C3C=C[C@@]21C [altrenogest] | 109% | -1.23%
20 | O=C(O[C@H]1C[N+]2(CCCOc3ccccc3)CCC1CC2)C(O)(c1cccs1)c1cccs1 [aclidinium-bromide] | 97.3% | -4.58%
